In all, about 33,000 sequences were measured (“e-score”: median about -0.05, highest 2% from about 0.38 on). For the sample, the highest values were picked, then their nearest neighbours and some sequences at random.
molecular target: T1, SIX1-Q177R homeodomain (human, UniProt Q15475 108-198, Q177R); assay: universal protein binding microarray; Universal all-10-mer PBM (8x60K, AMADID 030236), 300 nM GST-tagged protein, Alexa Fluor 488 anti-GST; buffer, salt, pH and temperature not stated (as in Berger); high values mean tight binding; details: protein: ivt; tags: N-terminal GST; dsDNA, one strand shown
T1 sequence: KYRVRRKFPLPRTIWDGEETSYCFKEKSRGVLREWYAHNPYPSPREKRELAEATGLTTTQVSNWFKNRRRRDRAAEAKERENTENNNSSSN
In short: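 Duplicate protein binding microarrays (universal 'all 10-mer', 8×60K format) were incubated with GST-tagged homeodomains at 300 nM final concentration. Binding was quantified as 8-mer E-scores with the Universal PBM Analysis Suite.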

Sequence	binding signal [E-score]
CCTGACCC	0.159 ± 0.0403
ACCGAATA	0.155 ± 0.00809
TGTGTAAA	0.235 ± 0.0184
AGCAGGTG	0.335 ± 0.0234
GGAGAATA	0.193 ± 0.0325
AGTGTCAC	0.45 ± 0.00611
ACCGTTGG	0.2165 ± 0.000431
CCGCAAGG	0.15 ± 0.00344
ACCCAGGG	0.201 ± 0.0184
ACTCCCCG	0.191 ± 0.00694
ACACTGGT	0.4256 ± 0.00135
GCGTGTCC	0.412 ± 0.0188
TATGGACA	0.167 ± 0.0099
AAGGGGGT	0.293 ± 0.0313
GCACACCA	0.401 ± 0.0217
GAGACAAC	0.1522 ± 0.00125
TACCCGGA	0.247 ± 0.00272
CGTAGCAC	0.17194 ± 0.000163
CACCTCCA	0.293 ± 0.0179
CCGTGTCC	0.408 ± 0.0236
CCGCCCCA	0.239 ± 0.0124
CACCCTCG	0.349 ± 0.0215
CGCGATAC	0.254 ± 0.0107
ACGGAGTC	0.181 ± 0.0091
CACTGCCG	0.26 ± 0.0036

Sequence	binding signal [E-score]
ATCTACAC	0.404 ± 0.0153
ACGAGGTG	0.251 ± 0.0125
CACCGGTC	0.21 ± 0.00979
CACCTCAC	0.354 ± 0.0133
GTGTAAAA	0.401 ± 0.049
AACAGGGG	0.17 ± 0.00571
GCCTACGC	0.167 ± 0.0292
CACTACAC	0.443 ± 0.00461
CTTGTGTA	0.154 ± 0.0563
ACTCCCAG	0.262 ± 0.038
CAACACTC	0.36 ± 0.00549
AGGGTGCG	0.226 ± 0.0208
ACCTCACG	0.153 ± 0.0322
AGTATACA	0.235 ± 0.0155
CCCCACTC	0.18 ± 0.00661
GACACTTA	0.383 ± 0.00709
ACTCCCCT	0.249 ± 0.0205
GAGTGTAA	0.42 ± 0.0292
CACATTTC	0.186 ± 0.0176
GTGTCCAA	0.419 ± 0.0151
CACACTGG	0.264 ± 0.0213
GGGGTGCA	0.273 ± 0.0552
AGTGTAAA	0.402 ± 0.0464
AATGACCC	0.181 ± 0.0204
ACACCAAC	0.4617 ± 0.00175

Sequence	binding signal [E-score]
ATAGTATA	0.175 ± 0.0632
CGCAAACA	0.181 ± 0.0196
CACCCAGG	0.284 ± 0.0239
TGTTATAA	0.267 ± 0.015
GAAACACC	0.4545 ± 0.000905
ACACACAA	0.244 ± 0.0667
ACCCAGTG	0.21 ± 0.0315
AGGTACTA	0.1967 ± 0.000601
CGAGTCAC	0.196 ± 0.0324
GGGTCAAA	0.171 ± 0.0267
TACACCAA	0.4751 ± 0.00401
CGATACCA	0.321 ± 0.00519
ACAAGGTC	0.218 ± 0.0287
ACTCCGTG	0.253 ± 0.00334
ACCAACGA	0.187 ± 0.00325
CCGACACG	0.418 ± 0.0317
AACCCCGG	0.2652 ± 0.00233
GTCGTGTA	0.438 ± 0.00933
ACGGGTAT	0.277 ± 0.00631
ACTTACGC	0.164 ± 0.00788
CACCTCGA	0.217 ± 0.0155
TCACACGA	0.226 ± 0.00234
AAACACGT	0.307 ± 0.0183
AGTGTGAG	0.208 ± 0.00245
GTAGGGTA	0.193 ± 0.0286

Sequence	binding signal [E-score]
CTACACTA	0.401 ± 0.013
TACACAAA	0.247 ± 0.0503
AAACCCAG	0.219 ± 0.0117
AATTACAC	0.433 ± 0.0394
AATGGACA	0.174 ± 0.00513
CTTCTACA	0.161 ± 0.0182
AGTGTCCC	0.379 ± 0.0227
ACACGTGG	0.32 ± 0.00325
GCCCACCC	0.229 ± 0.0369
GCGGATAA	0.162 ± 0.0348
CACGTGGG	0.16 ± 0.0172
GTATCCCA	0.252 ± 0.00467
CCCCGCCG	0.241 ± 0.0442
GGTCCGGA	0.161 ± 0.0425
CACCTACG	0.232 ± 0.0231
AGTGTTTC	0.299 ± 0.0238
TCGCACCA	0.177 ± 0.0487
ACGTACCC	0.202 ± 0.00673
CAGGGGTA	0.234 ± 0.0165
CTAACACA	0.209 ± 0.00581
TGTCGACA	0.25 ± 0.0489
TAAGTGTA	0.373 ± 0.0287
AATGGGTG	0.281 ± 0.0496
CAGATTCG	0.161 ± 0.0252
CCCGGCCC	0.167 ± 0.00402

Sequence	binding signal [E-score]
ACTGTGTC	0.155 ± 0.074
CACTCAAG	0.264 ± 0.00106
ATGACGCC	0.172 ± 0.00576
ATCGACCC	0.163 ± 0.0642
TGACACCA	0.4915 ± 0.00377
CAGTGTGA	0.306 ± 0.0246
TACCAACA	0.167 ± 0.0345
TATACCCA	0.192 ± 0.0317
CAATAGTG	0.17 ± 0.0397
GCGAACCC	0.174 ± 0.0509
GTATCAGA	0.284 ± 0.0131
ATACCGCA	0.179 ± 0.00528
AAAAGTGT	0.274 ± 0.0858
TCCATGGA	0.1596 ± 0.000424
AACACGTA	0.343 ± 0.0046
ACCGCACC	0.247 ± 0.013
CGACTCCA	0.275 ± 0.014
CCACACTA	0.206 ± 0.00246
CGACACCG	0.4907 ± 0.00417
CGGGATAC	0.281 ± 0.0031
CGGAGTCA	0.356 ± 0.0051
CGGGGTCC	0.241 ± 0.0168
TCACAACA	0.195 ± 0.0326
TTACACAA	0.223 ± 0.0118
CAACCCCA	0.173 ± 0.00554

Sequence	binding signal [E-score]
AAGGGTCG	0.188 ± 0.0266
GTGGGGTA	0.278 ± 0.0225
CGTGCACG	0.17 ± 0.0561
AACACCCG	0.466
GGACACCC	0.48 ± 0.00768
ACTCTCCC	0.163 ± 0.0151
CACGAAAC	0.152 ± 0.0288
ACTCCTCC	0.213 ± 0.0626
CACGCATC	0.168 ± 0.00731
AGTCGCGA	0.189 ± 0.03
CACAGCTA	0.177 ± 0.0139
AGTGTTAC	0.387 ± 0.0129
CACAGGAG	0.168 ± 0.00689
CTGGTGTA	0.4837 ± 0.00053
ACCCCGTC	0.178 ± 0.0222
GTCTCATA	0.179 ± 0.0328
ACACCGGC	0.481 ± 0.00281
ACGTGCTC	0.215 ± 0.0224
ATTGGTGC	0.1599 ± 0.00112
CAATGGTG	0.299
ACCCCAAT	0.266 ± 0.0184
ACTCCAAG	0.2 ± 0.00662
ACACGACG	0.368 ± 0.0133
CCGGACAC	0.427 ± 0.0142
CCCCGGAC	0.152 ± 0.0324

Sequence	binding signal [E-score]
GGGTTACA	0.242 ± 0.0177
ATCCACAG	0.185 ± 0.0127
CATACACG	0.385 ± 0.00816
CACACTCC	0.291 ± 0.0144
CCCAACAC	0.403 ± 0.0145
AGTGACAC	0.469 ± 0.00575
ATCGTGTC	0.413 ± 0.0104
CGAACGGA	0.21 ± 0.0321
GTGTTTCA	0.357 ± 0.00873
ACCTGTAT	0.17 ± 0.00632
ACCCCACC	0.327 ± 0.05
CACGGATG	0.155 ± 0.0314
GTGTCGCA	0.442 ± 0.0148
ACCCCGCG	0.254 ± 0.0276
CACCAGAC	0.338 ± 0.00569
GGGGTCGA	0.298 ± 0.0393
GACGTGTA	0.368 ± 0.0248
CTACACTC	0.412 ± 0.0145
ACGGGAGT	0.186 ± 0.00625
GTCCACAC	0.211 ± 0.0298
CACTCGGA	0.177 ± 0.0507
GGTGCCAA	0.187 ± 0.0523
CACCAACA	0.377 ± 0.0268
